The values that follow come from PubChem BioAssay (Tox21).

SMILES strings stand for the structures. Unmarked numbers belong to inactive results. Results filed as inconclusive are left out. Activity calls are given as the source filed them. Unless noted, calls follow the shape of the dose curve; as a rule, active = well fitted curve in the direction sought with a large enough effect in the repeat runs; inconclusive = weak or mixed curves; inactive = no such curve, though single readings can be large; an effect the other way counts as inactive or inconclusive.

The nature of assay [1]: qHTS assay to identify small molecule agonists of the hypoxia (HIF-1) signaling pathway - cell viability counter screen (AID 1224844; calls by dose curve; also: nearly all actives have a fitted effect of over 50% in size; also: potency is read from the fitted curve at half-maximal effect). In outline: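 Viability counter screen: HRE-bla ME-180 cells plated 5 hrs before compound addition, treated 17 hrs at 37C and 5% CO2, then CellTiter-Glo added after the FRET reporter read; luminescence after 30 min.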
(In qHTS, concentration-response curves come from the screen itself.)

Assay [2] in a line: qHTS assay to identify small molecule agonists of H2AX (AID 1224845; active = well fitted activation curve with a large enough effect in the signal ratio in the repeat runs, not every such curve was filed as active; the % refers to the signal ratio; also: potency is read from the fitted curve at half-maximal effect). In outline: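 Wild-type CHO-K1 cells plated overnight, then exposed 3 hr at 37C to compounds at 15 concentrations (0.76% DMSO). Lysed, then HTRF anti-pH2AX(S139)-cryptate/anti-H2AX-d2 detection after 24 hr at room temperature; emissions 665 and 620 nm.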
The nature of assay [3]: qHTS assay to identify small molecule agonists of the hypoxia (HIF-1) signaling pathway (AID 1224846; active = well fitted activation curve with a large enough effect in the signal ratio in the repeat runs, not every such curve was filed as active; the % refers to the signal ratio). In outline:
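Agonist mode reporter screen. ME-180 cells stably expressing bla under HRE control received test compounds in DMSO for 17 hrs (37C, 5% CO2), and beta-lactamase activity was then detected with the CCF4-AM FRET substrate.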

The nature of assay [4]: qHTS assay to identify small molecule agonists of H2AX - cell viability counter screen (AID 1224847; calls by dose curve; also: nearly all actives have a fitted effect of over 30% in size; also: potency is read from the fitted curve at half-maximal effect). Summed up:
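Compounds tested at 15 concentrations were incubated 3 hr at 37C with wild-type CHO-K1 cells; cellular ATP-based luminescence (CellTiter-Glo) indicated viability.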

Assay [5] in a line: A CellTox Green Cytotoxicity Assay to monitor cytotoxicity in HEK293 cells - 0 hour (AID 1224869). Also: nearly all actives have a fitted effect of over 50% in size. Also: potency is read from the fitted curve at half-maximal effect. Summed up: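 Dead-cell fluorescence measured kinetically: asymmetric cyanine dye, HEK293, 600 cells/well, 5 h settle, 23 nL cpd/DMSO, 37 C, reads 0–40 h every 8 h.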
Assay [6] is described as follows: qHTS assay to identify small molecule antagonists of the estrogen related receptor (ERR) signaling pathway from Tox21 library (AID 1224848). Also: nearly all actives have a fitted effect of over 50% in size. Also: potency is read from the fitted curve at half-maximal effect. Summed up:
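Tox21 10K compounds in DMSO tested for ERR pathway antagonism in NTP's ERR cell line; 18 h, 37 C exposure; ONE-Glo luminescence.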

A short description of assay [7]: qHTS assay to identify small molecule agonists of the estrogen related receptor (ERR) signaling pathway from Tox21 library (AID 1224849; calls by dose curve; also: nearly all actives have a fitted effect of over 15% in size). The note with it: ERR reporter cell line, ONE-Glo luciferase, 18 h; at 92.4 µM (top of the series) unless noted. In outline:
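Quantitative HTS in agonist format: NTP ERR cell line, compounds transferred in DMSO after 6 h plating, 18 h incubation at 37 C, ONE-Glo luminescence endpoint.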

Assay [8] in a line: qHTS RealTime-Glo MT Cell Viability Assay in HepG2 cells - 24 hour (AID 1224867). Also: nearly all actives have a fitted effect of over 50% in size. Also: potency is read from the fitted curve at half-maximal effect. In outline:
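Cell number in HepG2 cultures estimated from NanoLuc luminescence generated by metabolic reduction of a prosubstrate by living cells. The homogeneous, nonlytic format allowed repeated reads at 0, 8, 16, 24, 32 and 40 h of compound exposure.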

Assay [9] is described as follows: qHTS RealTime-Glo MT Cell Viability Assay in HEK293 cells - 32 hour (AID 1224868). Also: nearly all actives have a fitted effect of over 50% in size. Also: potency is read from the fitted curve at half-maximal effect. In outline: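 Homogeneous bioluminescent viability format in HEK293 cells (600 cells/well). Following 5 h at 37 C/5% CO2, 23 nL compound was pintooled; the signal was measured repeatedly during 40 h incubation.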
A short description of assay [10]: qHTS RealTime-Glo MT Cell Viability Assay in HepG2 cells - 40 hour (AID 1224870). Also: nearly all actives have a fitted effect of over 50% in size. Also: potency is read from the fitted curve at half-maximal effect. In outline:
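HepG2 cells mixed with RealTime-Glo MT reagents (NanoLuc plus cell-permeant prosubstrate) were seeded at 600 cells/well, incubated 5 h at 37 C/5% CO2, then pinned with compounds in DMSO; nonlytic luminescence tracked viability during 40 h treatment.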
% is scaled to controls: 0 for no effect and ±100 for the full control effect.

Regarding `Fc1ccc([C@@H]2CCNC[C@H]2COc2ccc3c(c2)OCO3)cc1`, the Potency result in assay [1], in assay [2], in [3], in assay [4] and in [5] was “inactive” each time.

For the compound `C[n+]1cc2c3c(ccc2c2ccc4cc5c(cc4c21)OCO5)OCO3`, the Potency in [1] was 2.61 µM (active); in assay [2], 0.956 µM (active); in [4] it was 0.852 µM (active); in [6] it was 2.91 µM (active); in assay [8], 0.827 µM (active); in assay [9] it was 0.522 µM (active). Also, the activity change, positive = activation in assay [7] was -68.3% [at 19 µM]. The cytotoxicity in assay [5] is -9.5% [at 15.8 µM].

With `c1ccc(CSCc2ccccc2)cc1`, the Potency entry in assay [1], in [2], in assay [3], in assay [4], in assay [8] and in assay [9] was “inactive” each time. Also, in [5], the Potency entry is “inactive”.

As to `CNC(=O)c1ccccc1`, the Potency entry in assay [1], in assay [2], in assay [3], in assay [4], in assay [9] and in assay [5] was “inactive” throughout. The Potency result in assay [10] was “inactive”.

`NC(=O)NS(=O)(=O)c1ccc(N)cc1`: the Potency result in assay [1], in [2], in assay [3], in assay [4], in assay [8] and in [9] was “inactive” throughout. Besides, the Potency entry in assay [5] and in [10] was “inactive” in each case.

Turning to `CCC1OCC(COc2ccc(Oc3ccccc3)cc2)O1` (centres undefined), the Potency entry in assay [1], in assay [2], in assay [3], in [6], in [8] and in [5] was “inactive” throughout. Also, the activity change, positive = activation in [7] is -1.58% (active).

`CCCN(CCC)c1c([N+](=O)[O-])cc(C(F)(F)F)c(N)c1[N+](=O)[O-]`: the Potency in assay [1] is 13.8 µM (active); in assay [2] it was 35.6 µM (active); in [4], 50.4 µM (active); in assay [6], 30.5 µM (active); in assay [8], 54.8 µM (active); in assay [9], 19.4 µM (active). Besides, the activity change, positive = activation in [7] is -75.7%. Also, the Potency entry in assay [5] is “inactive”.

`CCC(N)(CO)CO`: the Potency entry in [1], in [2], in assay [3], in [4], in assay [6] and in assay [8] was “inactive” each time. Further, the Potency entry in assay [9], in [5] and in assay [10] was “inactive” each time. In [7], the activity change, positive = activation is 6.45%.

With `C/C=C(\C)C(=O)OCc1ccccc1`, the Potency entry in assay [1], in [2], in assay [3], in [4], in [6] and in assay [9] was “inactive” throughout. The Potency result in assay [5] and in assay [10] was “inactive” each time.

With `CCCCCCCCOc1ccccc1C(=O)Nc1ccc(C(=O)OCC[N+](C)(CC)CC)cc1`, the results for the Potency in assay [1], in [4] and in assay [9] were 7.56 µM (active), 24.7 µM (active) and 19 µM (active), respectively. For the same compound, the Potency result in assay [2], in assay [3], in assay [5] and in [10] was “inactive” in each case.

Turning to `C=C(C)C(=O)OCC[N+](C)(C)C`, the Potency entry in assay [1], in [2], in assay [3], in [4], in assay [8] and in assay [9] was “inactive” in each case. The Potency entry in [5] and in assay [10] was “inactive” each time.

In the case of `C[C@H]1[C@H]2CC[C@H]3[C@@H]4CC=C5C[C@@H](N(C)C)CC[C@]5(C)[C@H]4CC[C@]23CN1C`, the Potency entry in assay [1], in [2], in assay [3], in [6], in [8] and in assay [5] was “inactive” throughout.

As to `O=c1[nH]cnc2nc[nH]c12`, the Potency result in assay [1], in [2], in assay [3], in [6], in assay [8] and in [9] was “inactive” in each case. Further, the Potency entry in assay [5] and in [10] was “inactive” in each case. For the same compound, the activity change, positive = activation in [7] is 9.65% [at 42.5 µM].

Regarding `CSc1cnc(C)cn1`, the Potency result in [1], in assay [2], in assay [3], in [4], in assay [8] and in assay [9] was “inactive” in each case. Also, in assay [10], the Potency result is “inactive”. The Potency in [5] was 56.4 µM (active).

Consider `OCCCCCCCCCCCCBr`, for which the Potency is 44.3 µM (active) in [1], 102 µM (active) in [4] and 9.92 µM (active) in [9]. Further, the Potency result in assay [2], in [3], in [8], in assay [5] and in assay [10] was “inactive” throughout.

Turning to `CN(C)CCCOC1(Cc2ccccc2)CCCCCC1`, the Potency entry in [1], in assay [2], in [3], in [8], in [9] and in assay [5] was “inactive” each time. The Potency result in [10] was “inactive”.

On to `CCCCC(CC)CN=C(N)NC(N)=NCCCCCCN=C(N)NC(N)=NCC(CC)CCCC` (centres undefined), for which the Potency was 23.9 µM (active) in [1]; 43.8 µM (active) in assay [4]; 6.68 µM (active) in assay [6]; 8.49 µM (active) in assay [8]; 5.35 µM (active) in assay [9]. For the same compound, the Potency result in assay [2] and in [5] was “inactive” throughout.

Turning to `OCCN1CCN(CC/C=C2/c3ccccc3Sc3ccc(C(F)(F)F)cc32)CC1`, the Potency in [1] is 21.3 µM (active); in [6], 29.8 µM (active); in assay [8], 21.3 µM (active); in assay [9], 19 µM (active); in assay [10], 15.1 µM (active). Also, the Potency entry in assay [2] and in [5] was “inactive” each time. Moreover, the activity change, positive = activation in assay [7] is -67.6% [at 42.5 µM].

Take `C[C@]12CCC(=O)C=C1CC[C@@H]1[C@@H]2[C@@H](O)C[C@@]2(C)[C@H]1CC[C@]2(O)C(=O)COC(=O)CCC(=O)O`: the Potency result in assay [1], in assay [2], in [4], in assay [9], in assay [5] and in assay [10] was “inactive” in each case.

In the case of `CCCC(c1cc(C(C)(C)C)c(O)cc1C)c1cc(C(C)(C)C)c(O)cc1C`, the Potency in assay [1] was 9.89 µM (active); in assay [4] it was 25.6 µM (active); in [6], 15.5 µM (active); in [8] it was 39.4 µM (active); in assay [9], 19.7 µM (active); in assay [10] it was 31.3 µM (active). The Potency entry in assay [2] and in [5] was “inactive” each time. For the same compound, in assay [7], the activity change, positive = activation is -83.3%.

Turning to `Cc1[nH]cnc1C[C@H]1CCc2c(C)c3ccccc3n2C1=O`, the Potency result in assay [1], in assay [2] and in assay [5] was “inactive” each time. Further, the Potency in [4] was 87.6 µM (active); in [6] it was 26.6 µM (active); in [8], 38 µM (active); in [9], 23.9 µM (active); in assay [10] it was 42.6 µM (active).
